Bioassay records: PubChem, National Center for Advancing Translational Sciences (NCATS)
The entries come from a sample that favours hits as a whole.
Pf Dd2 inh: inhibitors of Plasmodium falciparum Dd2 growth; AID 1347417; actives 4.3% (n = 120,000); P. falciparum Dd2 growth, SYBR Green, 72 h; Potency, µM (titrated, usually from 28.9 µM), without a hit: at the highest dose activity, negative = inhibition, most hits filed as inhibitors; active = well fitted inhibition curve with a large enough effect;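 also: plate controls were DMSO vehicle for no effect and reference drug for full effect; nearly all actives have a fitted effect of over 65% in size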
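Infected erythrocytes (Dd2, 0.3% parasitemia, 2.5% hematocrit final) are added to compound in RPMI-1640/Albumax II medium, grown 72 h at 37C in low oxygen, then lysed with saponin/Triton-X containing SYBR Green and read by fluorescence.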
The depositor's hits bear a star; i = inactive; [ ] = remark or other dose. Potency is read from the fitted curve at half-maximal effect.

SMILES	Pf Dd2 inh
Cn1cc(C(=O)N2CCCC(Cc3noc(-c4cccnc4)n3)C2)cn1 (stereo not drawn)	-8%
O=C(O)CCNc1c(-c2ccc(F)cc2)nc2cnccn12	-7%
c1cc2nc(C3CCNCC3)[nH]c2cn1	-1%[44.1 µM]
COc1ccc(NC(=O)Cn2c(=O)n(-c3ccc(F)cc3)c(=O)c3c2cc(C)n3C)c(OC)c1	-19%
CCCNc1ncc(CN2CCCC(c3ccc(C(=O)O)cc3)C2)cn1 (stereo not drawn)	-4%
COc1ccc(CN2CCCCC23Cc2ccccc2CNC3=O)cc1OC (stereo not drawn)	-17%
Cc1cc(C)cc(NC(=S)N[C@H]2CO[C@H]3[C@@H]2OC[C@H]3OC(=O)NC2CCCCC2)c1	-25%[44.1 µM]
CN(C(=O)c1ccc2nc(-c3ccc(F)cc3)cn2c1)C1CCOCC1	-6%
Cc1ccc(-c2cc(O)c3c(c2)CNCCO3)cc1	i
COc1cccc(CN2C(=O)C3(SCC(=O)N3c3ccc(F)cc3)c3ccccc32)c1 (stereo not drawn)	i
CCOC(=O)c1c(NC(=O)CSc2cn(CCNC(=O)c3ccc(OCC)cc3)c3ccccc23)sc2c1CCCC2	i
COc1cccc(-c2noc(CC3CCN(C(=O)c4ccccc4C)CC3)n2)c1	i
COc1ccc(-c2noc(CC3CCN(C(=O)Cc4ccsc4)CC3)n2)cc1	i
CC(C)NC(=O)C[C@@H]1O[C@H](CNC(=O)c2ccccc2)[C@@H](O)[C@H]1O	4%[44.1 µM]
COCCNC(=O)C(C)[C@@H]1CC[C@@]2(C)CC[C@H](N[S+](C)(=O)[O-])[C@@H](C)[C@@H]2[C@H]1O (stereo partly drawn)	-3%[44.1 µM]
FC(F)Oc1ccccc1CN1CCCC(Nc2ccccc2)C1 (stereo not drawn)	i
CCN(CC)C(=O)C(NC(=O)c1ccc(C)cc1)C1CCN(C(=O)c2cccc(OC)c2)CC1 (stereo not drawn)	4.5µM*
COc1cccc(-c2cc3c(=O)n(CCNC(=O)c4cc(Cl)ccc4F)ccn3n2)c1	-11%
CCOC(=O)c1ccc(NC(=O)CCc2c(C)nc3c(-c4ccc(F)cc4)c(C)nn3c2C)cc1	3.5µM*
CC(=O)c1c(C)nn(CCC(=O)N[C@@H]2CCOC[C@H]2OCCO)c1C	8%
COC(=O)c1ccc(NC(=O)c2c(NCc3ccc(OC)c(OC)c3)sc3c2CCCC3)cc1	11µM*
CCOc1cccc(C2Nc3ccccc3-c3cc(C)nn32)c1O (stereo not drawn)	1µM*
CN(C)c1ccc(NC(=O)Cn2nc3n(c2=O)CCCC3)cc1	-3%
CC(C)(C)OC(=O)N1CCC(c2c(C(=O)N3CCN(c4ccccc4F)CC3)cnn2C(C)(C)C)CC1	10µM*
Cc1ccc2nc(C3CCN(Cc4cccc(Cl)c4)CC3)[nH]c(=O)c2c1	1%
SMILES	Pf Dd2 inh
CC(C)C(=O)N1Cc2ccccc2CC2(CCCCN2Cc2ccncc2)C1 (stereo not drawn)	8.9µM*
Cc1cc(C)cc(N2CC(c3nc(-c4cccc(Cl)c4)no3)CC2=O)c1 (stereo not drawn)	32%
Cc1ccc(C)c(CN2C(=O)c3ccccc3Sc3ccc(C(=O)NCc4ccco4)cc32)c1	11µM*
COc1cc(Cl)c(C)cc1NC(=O)C1CCCN(c2ncnc3onc(-c4ccc(F)cc4)c23)C1 (stereo not drawn)	11µM*
CC(C)(C)OC(=O)N1CCC(c2c(C(=O)N3CCN(c4ccccn4)CC3)cnn2-c2ccccc2)CC1	-22%
Cc1ccc(-c2nc3sc(CCNC(=O)c4ccco4)c(C)n3n2)cc1	i
O=C(c1ccccn1)N1CCC2(CC1)CC(N(Cc1ccccc1)C1CC1)CCO2 (stereo not drawn)	-6%
O=C1CCN(C(=O)C2CCN(C(=O)c3cccnc3)CC2)CCCCCCN1	19%
CN1C(=O)C(CC(=O)NC2CC2)=C2CCCCC21 (stereo not drawn)	-12%
CCOc1ccc(Nc2c(S(=O)(=O)c3ccc(C)cc3)cnc3cc(OC)c(OC)cc23)cc1	-28%
CN1CCCn2nc(C(=O)NC34CC5CC(CC(C5)C3)C4)cc2C1	-13%
CNC(=O)C(C)(C)N1CCC[C@H]1C(=O)N1CCCCC1	-19%[44.1 µM]
Clc1cccc(-c2ccc(CNc3ncncn3)o2)c1	-14%
Cc1cccc(OCCc2noc(C3CCCNC3)n2)c1 (stereo not drawn)	5µM*
CCOC(=O)c1c(C)oc2nc(C)nc(NCCc3ccc(OCC)cc3)c12	i[5.79 µM]
CC1=NOC2(CCN(C(=O)c3ccc(C(F)(F)F)cc3)C2)C1 (stereo not drawn)	-16%[44.1 µM]
CCc1nc2c(c(-c3ccc(OC)cc3)n1)CN([S+](=O)([O-])c1cccc(C(F)(F)F)c1)CC2	-8%
Cc1ccc(-c2ccc3nnc(CNC(=O)C4CCCCC4)n3n2)cc1	9%
O=C(N[C@H]1CCN2C(=O)c3cc(/C=C/c4ccc(O)cc4)ccc3NC(=O)[C@H]12)c1cnccn1	-21%
COc1ccc(OCC(=O)NCc2ccc3c(c2)CCN3C(=O)c2ccccc2)cc1	-4%
Cc1cc(C)cc(Nc2cc(-c3ccccc3)nc(C)n2)c1	11µM*
O=C1[C@H]2CN(Cc3ccc(Cl)cc3)C[C@H]2C(=O)N1Cc1ccc2c(c1)OCO2	-4%
O=C(NCc1ccc(F)cc1)c1nc(-c2cc(Cl)cc(Cl)c2)c2ccccn12	10µM*
Cc1cccc2nc(C(=O)N3CCC(n4cc(C(C)(C)O)nn4)CC3)cn12	1%
O=C(CC1N=C2c3ccccc3N=C(SCc3ccccc3F)N2C1=O)NCc1cccs1 (stereo not drawn)	i
SMILES	Pf Dd2 inh
O=[S+]([O-])(c1cccc(C(F)(F)F)c1)N1CC(Oc2ccc3c(c2)OCO3)C1	16%
O=C(c1ccc2c(c1)N(Cc1ccccc1F)C(=O)c1ccccc1S2=O)N1CCOCC1 (stereo not drawn)	-20%
c1ccc2oc([C@H]3CCN(C4CCOCC4)C3)nc2c1	i
COc1ccc(Cl)cc1NC(=O)N1CCC(CN2CCCCCC2)CC1	-11%
Cc1ccc(C(=O)N2CCC3(CC2)C(=O)Nc2ccccc23)cc1	47%
CCCCn1cc(S(=O)(=O)c2ccc(OC)cc2)c(=O)c2cc(CC)ccc21	-21%
Cn1ncc(N2CCC(CNC(=O)c3cccc(-c4ncc[nH]4)c3)C2)cc1=O (stereo not drawn)	-22%
C[C@]1(CO)[C@H]2Cc3sc(NC(=O)c4ccco4)nc3[C@@H](CC(=O)NCc3cccnc3)[C@]2(C)CC[C@H]1O	7.1µM*
O=C(COc1ccc(F)cc1)N1CCN(c2cc(-c3ccccc3)[nH]n2)CC1	i
CCCCC(=O)N1CCC2(CC1)SCC(=O)N2c1ccc(Cl)cc1	i
CN1Cc2nc(-c3cc(F)cc(F)c3)ccc2OCC1=O	2%[44.1 µM]
O=C(NC1CCCCC1)N1CCC(c2noc(-c3cccnc3)n2)C1 (stereo not drawn)	-9%[5.79 µM]
CC1=C[C@@H](CO)[C@H](C(C)C)C[C@H]1CC(=O)NCc1cccnc1	3%[44.1 µM]
COc1ccc(C(=O)N(C)Cc2ccc(-c3ccccc3)cc2)cc1	-1%[44.1 µM]
O=C(C1CCOCC1)N1CCC2(CC1)CC(N(Cc1ccc(F)cc1)C1CC1)CCO2 (stereo not drawn)	0%
CN1C(=O)C(CC(=O)NC2CCC(O)CC2)(Cc2ccccc2)c2ccccc21 (stereo not drawn)	9%
COc1ccc(N2CCN(C(=O)c3cn(C4CCCCC4)c(=O)c4c3c3ccccc3n4C)CC2)cc1	5µM*
COc1ccc(C(=O)NCCSc2c(C)[nH]c3ccccc23)cc1	-3%
